Data from PubChem BioAssay AID2016 (NMMLSC, 2009).
About 1,700 (0.52%) of roughly 330,000 compounds were called active. The sample as a whole holds a higher share of actives than the screen did. A number with no mark means an inactive call.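 The calls were made as follows: active = GFP response versus DMSO above a set limit, roughly screen mean plus 3 SD (cut at about 180% in these data); inconclusive = fewer than 70 cells counted for a yeast strain; inactive = the rest.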

Test: modulators of MEP2-GFP levels in yeast, primary screen, S. cerevisiae, multiplex flow cytometry, MLPCN library (AID 2016);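 also: median GFP fluorescence of the barcode-gated MEP2-GFP cells per well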
Details: S. cerevisiae MEP2-GFP strain, 3 h, at 10 µM, active compounds read high, 100% = DMSO control level

Row | Structure (SMILES) | GFP response vs DMSO
1 | CCN1CCN(C(=O)N[C@@H](C(=O)N[C@@H]2C(=O)N3C(C(=O)O)=C(CSc4nnnn4C)CS[C@H]23)c2ccc(O)cc2)C(=O)C1=O | 94.9%
2 | O=C(c1ccncc1)N1CCN(S(=O)(=O)c2cc(C(F)(F)F)cc(C(F)(F)F)c2)CC1 | 103%
3 | CCOc1ccc2nc(N(CCN(C)C)C(=O)c3ccc4ccccc4c3)sc2c1 | 233% [may fluoresce violet] (active)
4 | CN(Cc1ccc(F)cc1)C(=O)CN1C(=O)c2ccccc2S1(=O)=O | 95%
5 | CCCCNC(=O)C1(O)c2ccccc2NC(=O)N1c1ccc(Cl)cc1 (centres undefined) | 108%
6 | O=C(Cc1cccs1)N(CC1CCCO1)C1(C(=O)NC2CCCCC2)CCCCC1 (centres undefined) | 88.4%
7 | CCOC(=O)C(CC)Sc1ncnc2c1nnn2-c1ccc(F)cc1 (centres undefined) | 191% (active)
8 | CC(=O)C12CC(C)=C(C)CC1CC1C3CCC4=CC(=O)CCC4(C)C3CCC12C (centres undefined) | 101%
9 | O=C1c2ccccc2NC(c2ccc(-c3cccc(Cl)c3)o2)N1O (centres undefined) | 103%
10 | COc1ccc(CCNC(=O)c2ccccc2-c2ccccc2C(=O)O)cc1OC | 93%
11 | CCOC(=O)N1CCN(C(=O)COc2ccc(Cl)cc2C)CC1 | 184% [may fluoresce violet] (active)
12 | O=C(Cc1ccccc1)NNS(=O)(=O)c1ccc([N+](=O)[O-])cc1 | 94.8%
13 | COc1ccc(-c2c(C(C)=O)c(C)nc3sc4c(=O)n(-c5ccc(C)cc5)nnc4c23)cc1 | 105%
14 | O=C(CCC(=O)N1CCN(S(=O)(=O)c2ccccc2)CC1)NC1CCCc2ccccc21 (centres undefined) | 108%
15 | Cc1cc(NS(=O)(=O)c2ccc(NC(=O)c3cccc(OC(F)F)c3)cc2)nc(C)n1 | 92%
16 | Cn1c(COc2ccc(Cl)cc2)nc2ccccc2c1=O | 102%
17 | Cc1ccc(OCC(=O)Nc2ccc(N3CCN(C(=O)c4ccco4)CC3)cc2)c(C)c1 | 229% [may fluoresce violet] (active)
18 | NC(=O)C1CCN(C(=O)/C(=C/c2ccco2)NC(=O)c2ccccc2)CC1 | 215% [may fluoresce violet] (active)
19 | CC(=O)C1=C(C)NC(=O)NC1c1ccc2c(c1)OCO2 (centres undefined) | 179% [may fluoresce violet] (active)
20 | CCCS(=O)(=O)Nc1ccc(-c2cn3c(n2)SCC3)cc1 | 255% [may fluoresce violet] (active)
21 | COc1ccc(-c2sc3ccc(OC)cc3c2C#Cc2ccccn2)cc1 | 87.4%
22 | COc1ccc(N2C(=O)CCC(C(=O)N(C)C3CCCCC3)C2c2ccc(OC)c(OC)c2)cc1 (centres undefined) | 99.1%

Row | Structure (SMILES) | GFP response vs DMSO
23 | Cc1noc(C)c1CCC(=O)N1CCCC(CO)(Cc2ccccc2)C1 (centres undefined) | 96.4%
24 | CCC(C)(C)c1ccc(OCC(=O)N(C)C)c(C(C)(C)CC)c1 | 108%
25 | O=C(NCc1ccccc1Cl)C1CCN(S(=O)(=O)N2CCOCC2)CC1 | 93.8%
26 | Cc1cc(=O)oc2cc(OCC3CC(c4ccccc4Cl)=NO3)ccc12 (centres undefined) | 100%
27 | COc1ccc(NC(=O)CSc2nncc(=O)n2N)cc1OC | 104%
28 | CC1(C)Cc2c(sc3nc(SCC(=O)NCc4ccccc4)n(-c4ccccc4)c(=O)c23)CS1 | 107%
29 | CCOc1ncccc1C(=O)OCC(=O)NC1CC1 | 100%
30 | CC12c3ccccc3C(c3ccccc31)C1C(=O)N(Cc3cccnc3)C(=O)C12 (centres undefined) | 107%
31 | O=C(Nc1ccccc1)c1ccc2nsnc2c1 | 100%
32 | Nc1nnc(SCC(=O)OCc2ccc(Cl)c(Cl)c2)s1 | 95.3%
33 | CC12CCC(=O)N1C(C(=O)NCCN1C(=O)S/C(=C\c3ccccc3F)C1=O)CS2 (centres undefined) | 107%
34 | O=C(NC1Cc2ccccc2C1)c1cc(COc2cccc(C(F)(F)F)c2)on1 | 104%
35 | COc1cc(C(=O)Nc2cc(C(F)(F)F)ccc2N2CCOCC2)ccc1O | 106%
36 | C#CCCOC(=O)N1C2=NC(C(=O)OC)=C(C(=O)OC)[C@@H]3N(C)c4ccc(OC)cc4[C@]23C[C@H]1C(=O)OC | 89.3%
37 | COc1ccc(O[C@H]2C=C[C@@H](c3ccccc3)O[C@@H]2CO/N=C/C[C@@H]2C=C[C@H](OC(C)=O)[C@@H](COC(C)=O)O2)cc1 | 90%
38 | CC(=O)OC(C(=O)NCCc1ccccc1)c1cccnc1 (centres undefined) | 234% [may fluoresce violet] (active)
39 | COc1ccc(-c2nc(N)sc2C2(O)C(=O)Nc3c(Br)cc(F)cc32)cc1OC (centres undefined) | 103%
40 | Brc1ccc(C2CC(c3ccccc3)=Nc3ccccc3N2)cc1 (centres undefined) | 101%
41 | Cc1ccc(C2Nc3cccc4cccc(c34)N2)cc1 | 110%
42 | CCn1c(/C=C/c2ccc([N+](=O)[O-])o2)nc2ccccc2c1=O | 304% (active)
43 | CCOC(=O)N1CCN(S(=O)(=O)c2ccc(-n3cnnn3)cc2)CC1 | 93.2%
44 | O=C1N=C(N2CCOCC2)CS1 | 99.2%
